Experimental data: PubChem BioAssay AID488890 (Southern Research Specialized Biocontainment Screening …, 2010)
About 1,300 (0.41%) of roughly 320,000 compounds were called active. Roughly 3% stayed inconclusive and do not appear here. The rule behind the calls is not given here. These entries were drawn from the full list. Entries with a potency or affinity are not part of this list.

assay: growth inhibition of non-replicating M. tuberculosis (AID 488890); conditions: Mycobacterium tuberculosis non-replicating, at 25 µM, stronger effect = higher value;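 note: plate controls were DMSO cells for no effect and high antibiotic wells for full effect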

| SMILES | inhibition |
| --- | --- |
| Cn1c(SCc2cccnc2)nc2cccnc21 | -20.7% |
| CC/C(=N\N=C1\SC(C)C(=O)N1Cc1ccco1)c1ccccc1 (stereo not given) | 32% |
| COc1ccccc1CNC(=O)c1cnn2c(C(F)F)cc(C)nc12 | 24.9% |
| COc1ccccc1N1CCN(S(=O)(=O)CCNC(=O)C2CC2)CC1 | -6.08% |
| COc1ccc(-c2cc(C(F)F)n3ncc(C(=O)Nc4cnn(Cc5ccccc5)c4)c3n2)cc1 | -6.39% |
| O=[N+]([O-])c1ccc(Cc2nnc(-c3ccccc3Cl)o2)cc1 | 34.9% |
| O=[N+]([O-])c1ccc(Cc2nnc(-c3ccc(F)cc3)o2)cc1 | 72.1% |
| COc1ccc(OC)c(NCc2nnc(-c3ccccc3)o2)c1 | 77% |
| Cc1cccc(NCc2ccccc2O)c1C | 12.1% |
| c1ccc(CN2CCN(Cc3nnc(-c4ccccc4)o3)CC2)cc1 | 30.8% |
| Fc1ccc(-c2nnc(Cc3nnc(-c4ccc(F)cc4)o3)o2)cc1 | -8.26% |
| Clc1ccccc1OCc1nnc(-c2ccccc2Br)o1 | 29.1% |
| c1ccc(OCc2nnc(-c3ccccc3)o2)cc1 | 62.3% |
| O=C(Nc1nn(Cc2ccc(Cl)cc2)cc1Br)c1ccc(COc2ccccc2Cl)o1 | 44.8% |
| CCc1cc(CC)c(/C=N/NC(N)=O)c(CC)c1 | 6.49% |
| COc1ccc(-n2cnc3sc4c(c3c2=O)CCCC4)cc1 | 26% |
| CC(C)c1nnc(NC(=O)CN2C(=O)c3ccccc3C2=O)s1 | -1.11% |
| Cc1ccc(-n2ncc(C(=O)N3CCN(C(=O)c4ccco4)CC3)c2C2CCN(C(=O)OC(C)(C)C)CC2)cc1C | -1.31% |
| O=C(C1CCC1)N1CCc2cc(S(=O)(=O)NCCCN3CCCCC3)ccc21 | -2.13% |
| CCOC(=O)c1c(NC(=O)Nc2ccc(F)cc2)sc2c1CCN(C)C2 | 0.96% |
| C=CCn1c(O)c(C(CC)=NCCc2c[nH]c3ccccc23)c(=O)[nH]c1=O | 18.7% |
| Clc1ccc(-c2nnc(C3CC3)o2)cc1 | 63% |
| O=[N+]([O-])c1cccc(-c2nnc(C3CC3)o2)c1 | 8.89% |

| SMILES | inhibition |
| --- | --- |
| COc1cc(NC(=O)c2ccc(Cl)cc2)c(Cl)cc1NC(=O)c1cccnc1 | -8.85% |
| COc1cccc(O)c1CN1CCC(C(=O)Nc2ccc(Oc3cccnc3)cc2)CC1 | 19.3% |
| Cc1ccccc1CN1CCC(C(=O)Nc2ccc(Oc3cccnc3)cc2)CC1 | 30.1% |
| CC1Cc2ccccc2N1C(=O)CO/N=C/c1ccccc1OC(F)F (stereo not given) | -12.1% |
| C=CCn1c(O)c(N=NC(=O)C(O)c2ccccc2)c2ccccc21 (stereo not given) | 15.4% |
| CC(OC(=O)c1snc(C(=O)NC2CCCCC2)c1N)C(=O)NC(C)(C)C (stereo not given) | 48.2% |
| CC(C)(C)NC(=O)CN(C(=O)c1snc(C(=O)NC2CCCCC2)c1N)c1ccc(F)cc1 | -3.77% |
| CC(OC(=O)c1snc(C(=O)NC2CCCCC2)c1N)C(=O)NC1CCCCC1 (stereo not given) | -11.8% |
| CCOC(=O)c1snc(C(=O)NC2CCCCC2)c1N | 64.4% |
| C/C(=N\NC(=O)C(C)Nc1cccc(Cl)c1)c1ccc([N+](=O)[O-])cc1 (stereo not given) | 6.72% |
| Cc1ccc2oc(=O)c3cnn(CC(=O)NCCC(C)C)c3c2c1 | -1% |
| COCCN1C(=O)N[C@@H](c2ccccc2)[C@@H](C(=O)OC)[C@H]1C | -23.2% |
| CC(C)NC(=O)C(c1ccc(F)cc1)N(C(=O)CCC(=O)Nc1ccccn1)C1CCCCC1 (stereo not given) | -1.84% |
| O=C1Nc2ccccc2C1Cc1ccccc1 (stereo not given) | 24.6% |
| FC(F)(F)c1cc(CO[C@@H]2CCCN[C@@H]2c2ccccc2)cc(C(F)(F)F)c1 | 63.4% |
| CCOc1ccc(Br)cc1/C=N/NC(=O)c1ccncc1 | 73.7% |
| CS(=O)(=O)c1ccc(Cl)c(NC(=O)COC(=O)Cc2c[nH]c3ccccc23)c1 | -10% |
| Cc1ccc(NC(=O)COC(=O)Cc2c[nH]c3ccccc23)cc1C | 35.7% |
| O=C(COC(=O)Cc1c[nH]c2ccccc12)Nc1cccc2ccccc12 | 2.45% |
| COc1ccc(CNC(=O)CCc2c[nH]c3ccccc23)cc1 | -7.3% |
| CS(=O)(=O)c1ccc(Cl)c(NC(=O)COC(=O)CCc2c[nH]c3ccccc23)c1 | 74.8% |
| COc1ccc(C(=O)NCCc2c[nH]c3ccccc23)cc1 | 25.8% |
| Cc1cccc(NC(=O)COC(=O)Cc2c[nH]c3ccccc23)c1C | 6.74% |

| SMILES | inhibition |
| --- | --- |
| COc1ccc(NC(=O)COC(=O)CCCc2c[nH]c3ccccc23)cc1OC | 16.1% |
| CCc1ccccc1N(C(=O)c1snc(C(N)=O)c1N)C(C(=O)NCC1CCCO1)c1ccc(C)o1 (stereo not given) | 37.2% |
| C[C@H]1COC(=O)[C@H](Cc2ccc(F)cc2)C/C=C\C[C@H](CC(=O)NCCO)C(=O)N1 | 6.21% |
| CCCCN(C(=O)C1CCC1)c1c(N)n(CCC)c(=O)[nH]c1=O | -13.3% |
| COc1cc(OC)c(C2=NOC(C(=O)NCc3cccnc3)C2)cc1Cl (stereo not given) | 2.26% |
| COc1ccc(NC(=O)c2coc3ccccc23)cc1OC | 48.1% |
| C[C@H](OC(=O)N1CCN(C(c2ccccc2)c2ccccc2)CC1)[C@@H]1O[C@@]2(C)CCC[C@H]1O2 | 3.49% |
| COCCN1C(=O)c2ccccc2C(C(=O)N2CCN(c3ccccc3)CC2)C1c1ccc(F)cc1 (stereo not given) | 30% |
| NS(=O)(=O)c1cccc(NC(=O)COC(=O)CCCc2c[nH]c3ccccc23)c1 | 7.86% |
| O=C(COC(=O)c1c[nH]c2ccccc12)Nc1ccc([N+](=O)[O-])cc1 | -4.96% |
| COc1cccc(NC(=O)COC(=O)CCCc2c[nH]c3ccccc23)c1 | 58.5% |
| Cc1ccnc(NC(=O)CCCc2c[nH]c3ccccc23)c1 | 11.4% |
| CC(=O)Nc1ccc(NC(=O)COC(=O)CCCc2c[nH]c3ccccc23)cc1 | 13.7% |
| Cc1ccc(NC(=O)CCc2c[nH]c3ccccc23)nc1 | 65.6% |
| COc1ccc2cc(C3CC(c4cccs4)=NN3C(C)=O)c(Cl)nc2c1 (stereo not given) | -4.81% |
| CCCc1nc2c(=O)[nH]c3ccccc3c2o1 | -9.47% |
| CCCCc1nc2c(=O)[nH]c3ccccc3c2o1 | -16.6% |
| CNCc1ccccc1Sc1cccc(O)c1 | -3.89% |
| CNCc1ccccc1Sc1ccc(O)c(O)c1 | 33.3% |
| COc1ccc(CCNC(=O)COc2ccc(-c3ccc(C#N)cc3)cc2)cc1 | 72.4% |
| CC(=O)Nc1ccc(NC(=O)COc2ccc(-c3ccc(C#N)cc3)cc2)cc1 | -7.55% |
| CC(=O)NCCOc1ccc2oc3ccccc3c2c1 | 5.68% |
| O=C(O)COc1ccc2oc3ccccc3c2c1 | 3.49% |

| SMILES | inhibition |
| --- | --- |
| CC(C)N(Cc1ccccc1)C(=O)CC(=O)N(Cc1ccccc1)C(C)C | 6.28% |
| CCc1ccc(-c2cc(C)no2)cc1S(=O)(=O)Nc1cc(C)ccn1 | -1.42% |
| CCOC(=O)N1CCN(C(=O)CN(C)S(=O)(=O)c2ccc(Cl)cc2)CC1 | -17.1% |
| CSCCC(NC(=O)c1ccco1)C(=O)NC1CCCCCC1 (stereo not given) | -8.42% |
| Cc1cc(Nc2nc3ccccc3nc2Cl)n(-c2ccccc2)n1 | 8.46% |
| CC(C)(O)C(=O)NNC(=S)NCc1ccco1 | -2.82% |
| CC(C)(C)NC(=S)NCc1ccco1 | -18.9% |
| COc1ccc(/C=N/NC(=O)c2cccs2)c2ccccc12 | 76.3% |
| CCOC(=O)CCCNC(=O)COC(=O)c1ccc(O)cc1 | -2.65% |
| CCOC(=O)CCCNC(=O)COC(=O)c1cc(C)cc(C)c1 | -5.81% |
| COc1ccc(S(=O)(=O)NCC2CCCN(Cc3ccc(C)o3)C2)cc1 (stereo not given) | 8.61% |
| COc1ccc(C(=O)N2CCN(CCNC(=O)C(=O)Nc3ccc(F)cc3)CC2)cc1OC | -5.42% |
| CC(C)NCC(=O)C12CC3CC(CC(C3)C1)C2 | -12.5% |
| COc1ccc(C(=O)COC(=O)CCc2nc3ccccc3[nH]c2=O)cc1Br | 5.73% |
| COC1CCCN(C(=O)c2ccc3oc(Cc4ccc(Cl)cc4)nc3c2)C1 (stereo not given) | 23.6% |
| CCN(CC)c1ccc(CNCc2cccs2)cc1 | 6.27% |
| O=C(COc1ccccc1)NNC(=O)c1cc2ccccc2oc1=O | 10.5% |
| COc1ccc2oc(=O)c(C(=O)NC(C)c3ccccc3)cc2c1 (stereo not given) | 16.5% |
| Cc1cc(C)cc(OCC(=O)NNC(=O)c2cc3ccccc3o2)c1 | -4.01% |
| Cc1ccc(C(C)NC(=O)c2ccco2)cc1C (stereo not given) | 71.1% |
| CC(NC(=O)c1cc(Br)ccc1Br)c1ccccc1 (stereo not given) | -17.5% |
| CC(=O)OCCNC(=O)c1cc2ccccc2oc1=O | -10.9% |
| COc1cccc2cc(C(=O)NC(C)c3ccccc3)c(=O)oc12 (stereo not given) | 26.4% |

| SMILES | inhibition |
| --- | --- |
| CC(NC(=O)c1cc(Br)ccc1Cl)c1ccccc1 (stereo not given) | 0.91% |
| Cc1ccccc1CS(=O)(=O)CCC(=O)NCCCN1CCOCC1 | -2.86% |
| CCN(CC)CCNC(=O)c1ccc(NC(=O)c2cc(-c3ccco3)nc3ccccc23)cc1 | 4.2% |
| O=C(CCc1ccccc1)Nc1cc(NC(=O)CCc2ccccc2)cc(C(=O)O)c1 | -12.7% |
| COc1ccc(C(=O)Nc2ccccc2NC(=O)c2ccc(OC)cc2)cc1 | -3.72% |
| COc1ccc(-c2nc(-c3cccs3)no2)cc1 | 24.2% |
| COc1ccc(/C=N/c2nc3ccccc3n2CCN2CCCCC2)cc1OC | 4.24% |
| Cc1ccc(S(=O)(=O)N2CCOC2CNC(=O)C(=O)NCCN(C)C)cc1 (stereo not given) | -4.76% |
| CCN(C(=O)COC(=O)c1ccc(Cl)cc1N)C1CCCCC1 | 30.8% |
| O=c1c2cc([N+](=O)[O-])cc([N+](=O)[O-])c2[nH]n1-c1ccccc1 | 5.65% |
| CC(=NNC(=O)COc1cccc(C)c1)c1cccnc1 | 2.36% |
| COc1ccc(CNC(=O)C/C(C)=N/NC(=O)COc2cccc(C)c2)cc1 | -10.6% |
| O=S(=O)(Nc1ccc2c3c(cccc13)CC2)c1ccc(F)cc1 | 21.3% |
| O=S(=O)(Nc1c(O)ccc2ccccc12)c1ccc(F)cc1 | -1.3% |
| O=C(COc1ccc(Br)cc1)Nc1ccccc1N1CCCC1 | 26.6% |
| CCn1c(NC(=S)Nc2ccccc2)nc2ccccc21 | 57.9% |
| CCn1c(NC(=O)c2ccc(COc3ccc(C)cc3[N+](=O)[O-])o2)nc2ccccc21 | 14% |
| CCn1c(NC2CCCCC2)nc2ccccc21 | 8.52% |
| CCn1c(-c2nonc2NC(=O)c2ccccc2)nc2ccccc21 | 3.27% |
| CCn1c(CNC(=O)c2ccccc2)nc2ccccc21 | 2.98% |
| CCn1c(NC(=O)Nc2ccccc2OC)nc2ccccc21 | 43% |
| CN(C)CCCn1c(NC(=O)C2CCCCC2)nc2ccccc21 | 24.1% |
| O=C(Nc1nc2ccccc2n1Cc1ccccc1)c1ccc(COc2ccccc2[N+](=O)[O-])o1 | -4.43% |
